Screens from PubChem.
Only some compounds are listed: those with a hit (about 19% of all), similar ones and a draw of the others.
HepG2 tox: HepG2 cytotoxicity, counter-screen for TGF-b inhibitors | AID 588856 | Potency, µM (highest dose often 46.1 µM), for the others: top-dose activity change, negative = cytotoxicity, usual class: cytotoxic | HepG2 CAGA-GFP viability, ATP luminescence, 18 h | actives 0.76% (n = 410,000); also: potency is read from the fitted curve at half-maximal effect
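CellTiter-Glo luminescence gave cytotoxicity after 18 hours at 37 degrees C. The cells were HepG2 CAGA-GFP in 1% FBS DMEM, stimulated with 500 pg/mL TGF-beta after compound addition. %Activity was normalised to no-cell wells (complete cell-killing) and DMSO (no toxicity), and curves were fitted and classified.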
TGFb inhibitor: blocks TGF-b signaling. HepG2 CAGA-GFP TGF-b/SMAD3 reporter, GFP fluorescence, 18 h; TGF-beta stimulated, 500 pg/mL final. Potency, µM (doses to about 46.1 µM), for inactives: at the top dose activity, negative = inhibition, most hits filed as inhibitors. actives 1.2% (n = 410,000). AID 588855; also: potency is read from the fitted curve at half-maximal effect; % is scaled to controls: 0 for no effect and ±100 for the full control effect; nearly all actives have a fitted effect of over 65% in size
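Read-out: total well GFP (ex488/em500-530) summed from mean per-cell fluorescence. Cells: HEPG2 CAGA-GFP, 1% FBS DMEM, 18 h at 37 degrees C with 500 pg/mL final TGF-beta. Unstimulated wells served as the full-inhibition control; stimulated DMSO wells = 0%.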
DT40 TDP1 no CPT: qHTS for Inhibitors of human tyrosyl-DNA phosphodiesterase 1 (TDP1): qHTS in cells in absence of CPT | Potency, µM (series often up to 46.2 µM), without a hit: at the highest dose activity change, negative = growth inhibition, usual class: inhibitors | actives 15% (n = 420,000) | DT40 Tdp1-/- hTDP1 cells, no CPT, ATP luminescence, 48 h; also: potency is read from the fitted curve at half-maximal effect; % is scaled to controls: 0 for no effect and ±100 for the full control effect; nearly all actives have a fitted effect of over 55% in size
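Stably hTDP1-transfected Tdp1-null chicken DT40 cells were treated with library compounds minus camptothecin and grown for at least 48 hr at 37 °C, after which cellular ATP was quantified by luminescence.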
TDP1 inh: inhibitors of human tyrosyl-DNA phosphodiesterase TDP1 | recombinant TDP1, AlphaScreen DNA substrate cleavage | actives 0.28% (n = 350,000) | Potency, µM (doses to about 130 µM), inactives show top-dose activity change, negative = inhibition, usual class: inhibitors | Q9NUW8; also: potency is read from the fitted curve at half-maximal effect; % is scaled to controls: 0 for no effect and ±100 for the full control effect; nearly all actives have a fitted effect of over 40% in size
Target sequence (Q9NUW8 whole entry, looked up): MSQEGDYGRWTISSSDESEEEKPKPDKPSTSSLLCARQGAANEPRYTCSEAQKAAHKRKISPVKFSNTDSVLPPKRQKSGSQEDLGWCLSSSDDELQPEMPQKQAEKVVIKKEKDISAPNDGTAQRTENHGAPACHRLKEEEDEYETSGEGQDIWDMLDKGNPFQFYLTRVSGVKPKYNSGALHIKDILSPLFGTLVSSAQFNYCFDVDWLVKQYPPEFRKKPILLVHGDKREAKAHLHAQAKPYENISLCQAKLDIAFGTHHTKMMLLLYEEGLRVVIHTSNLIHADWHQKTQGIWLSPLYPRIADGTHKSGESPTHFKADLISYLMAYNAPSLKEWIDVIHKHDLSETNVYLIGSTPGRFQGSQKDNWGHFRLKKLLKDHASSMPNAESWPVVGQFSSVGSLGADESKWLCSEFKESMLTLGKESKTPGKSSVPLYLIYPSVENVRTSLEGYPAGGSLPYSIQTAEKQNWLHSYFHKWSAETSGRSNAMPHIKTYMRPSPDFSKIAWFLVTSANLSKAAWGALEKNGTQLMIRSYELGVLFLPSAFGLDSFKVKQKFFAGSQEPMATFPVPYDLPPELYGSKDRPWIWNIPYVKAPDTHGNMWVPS
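Here, a 5' biotin and 3' phosphotyrosine-FITC DNA oligonucleotide reports Tdp1 activity: intact substrate bridges AlphaScreen beads, while cleavage leaves a 3' phosphate and drops signal. All incubations at room temperature.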
DT40 TDP1 CPT: DT40-hTDP1 cell growth loss with CPT | Potency, µM (titrated, usually from 46.2 µM), without a hit: at the highest dose activity change, negative = growth inhibition, hits mostly inhibitors | actives 12% (n = 420,000) | AID 686979 | chicken DT40 Tdp1-/-;hTDP1 cells + 20 nM CPT, ATP luminescence, 48 h; also: potency is read from the fitted curve at half-maximal effect; % is scaled to controls: 0 for no effect and ±100 for the full control effect; nearly all actives have a fitted effect of over 55% in size
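Cell growth measured by CellTiter-Glo luminescence after a minimum 48 h, 37 C compound exposure with 20 nM CPT in Tdp1-knockout DT40 cells stably expressing hTDP1, seeded 400/well; qHTS titration format.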
IL-1B inflam inh: inflammasome signaling inhibition, IL-1 beta readout; THP-1 LPS/ATP IL-1B secretion, AlphaLISA, 16 h; hits give low values; actives 4.7% (n = 360,000); activity change, % at 57.5 µM; in the data active = activity change below about -50%; inconclusive = mostly about -30% to -49%; also: % is scaled to controls: 0 for no effect and ±100 for the full control effect
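THP-1 cells pretreated 1 hr with compounds (up to 57.5 uM final), then stimulated with LPS (250 ng/mL final) plus ATP (1.25 mM final); secreted IL-1B measured by AlphaLISA after 16 hr, decreased signal indicating inhibition.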
* hit, by the source's call; i = inactive; ? = inconclusive; / = no result shown; [ ] = another dose, or the depositor's remark. Unless noted, calls follow the shape of the dose curve; as a rule, active = well fitted curve in the direction sought with a large enough effect; inconclusive = small, poorly fitted or top-dose-only effect, or another doubt; inactive = no such curve, though single readings can be large; an effect the other way counts as inactive or inconclusive.

SMILES	HepG2 tox	TGFb inhibitor	DT40 TDP1 no CPT	TDP1 inh	DT40 TDP1 CPT	IL-1B inflam inh
COc1ccc(NC(=O)/C(Cl)=C(/Cl)S(=O)Cc2ccccc2)cn1 (stereo not drawn)	7.1µM*	4µM*	0.018µM*	5%	0.021µM*	-103*
Cn1c(=O)oc2cc(S(=O)(=O)N3CCCC(C(=O)N4CCc5ccccc5C4)C3)ccc21 (stereo not drawn)	-10%	?	15µM*	-3%	16µM*	-6
CC(=O)c1ccc(NC(=O)CCCc2nc(-c3cccc(C)c3)no2)cc1	-20%	-35%	21µM*	0%	-29%	/
Cc1ccc(C(=O)NCCN(C)C)cc1C	1%	-2%	-13%	3%	0%	-8
CCOC(=O)C1=C[C@@H](C(C)(C)C)N(S(=O)(=O)c2ccc(C)cc2)[C@H]1c1ccc(C)cc1	-30%	?	12µM*	/	13µM*	51
CN1CCC[C@@H](CC2c3ccccc3Sc3ccccc32)C1	/	/	/	6%[56.1 µM]	/	/
O=C(Cc1cccc2ccccc12)NO	/	/	-26%	/	-2%	/
COc1cccc(-n2c(-c3ccc(Cl)cc3)cc3c2CC(C)(C)CC3=O)c1	-26%	1%	?	13%	?	/
O=C(Cn1ncc2c3ccccc3n(Cc3ccc(F)cc3)c2c1=O)NCc1ccccn1	-20%	-5%	?	5%	?	/
O=C(c1nn(Cc2ccccc2)c(=O)c2ccccc12)N1CCc2ccccc2C1	8%	?	16µM*	7%	-27%	-23
COc1ccc(-n2ccn(CC(=O)NCc3ccc(C)cc3)c(=O)c2=O)cc1OC	-1%	2%	-3%	0%	-3%	/
COCCCNC(=O)c1cnc2c(-c3ccc(F)cc3)c(C)nn2c1C	-6%	-6%	?	5%	-7%	/
C=CCC(O)c1ccccc1 (stereo not drawn)	/	/	/	9%	/	/
COc1cccc(CNC(=O)c2c(OC)cc(=O)n3c2CCN(C(=O)c2csc(C)n2)CC3)c1	/	/	-1%	/	0%	/
O=C(N/N=C/c1c[nH]c2ccccc12)c1cc(-c2ccccc2)n[nH]1	-46%	-6%	-9%	8%	0%	-66*
CN(C)c1nc(NCc2ccccc2)nc(SCC(=O)Nc2ccc(Cl)c(Cl)c2)n1	-28%	?	?	0%	21µM*	0
COc1ccc(OC(=O)CSc2nnc(-c3ccc(F)cc3)o2)cc1	-5%	-15%	-27%	6%	-2%	/
CSc1ccc(CCNS(=O)(=O)c2csc(C(N)=O)c2)cc1	-8%	-13%	-22%	4%	?	1
COc1cccc(CC(=O)NC2CCCN(Cc3ccc(Cl)cc3)C2)c1 (stereo not drawn)	5%	-20%	?	3%	?	-8
COc1ccc(N(C)S(=O)(=O)c2ccc3c(c2)NC(=O)CC(=O)N3)c(OC)c1	-12%	-7%	19%	5%	-2%	0
Cc1cnc(CNc2ncnc3ccc(-c4ccoc4)cc23)cn1	/	/	-19%	/	?	/
COc1ccc(N2CC(NC(=O)c3c(F)cccc3Cl)CC2=O)cc1OC (stereo not drawn)	2%	-25%	5%	0%	7%	/
CCOC(=O)c1cc(-c2ccccc2)sc1NC(=O)COC	0%	-10%	-1%	4%	-18%	24
COc1ccc(-c2csc(-c3nc(-c4ccc(Br)s4)cs3)n2)cc1F	-14%	3%	-9%	-4%	2%	/
